Reference: the supplement of paper PMC9023506
Where a name gives a salt, the structure may show the parent alone.

system: Danio rerio larvae (5 dpf); assay: excitability to 1-s acoustic pulses, difference vs DMSO (percentage points (treated minus DMSO)); higher = more of the behaviour than the DMSO vehicle control; conditions: 10 µM; exposure time: 3 h pre-incubation + 3 h imaging
Method: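 5-dpf wild-type zebrafish larvae were imaged in 96-well plates. They were treated with 190 Tocris FDA-approved drugs at 10 µM (1 µl/ml DMSO) for 3 h before and 3 h during imaging at 28.5 °C, 48 larvae per drug. Automated image analysis gave % time moving and optomotor responses. Values are drug group mean minus DMSO vehicle mean (n=844), in percentage points, for 10 behaviours.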

Going from `CCOC(=O)N1CCC(=C2c3ccc(Cl)cc3CCc3cccnc32)CC1` [Loratidine] to `CN1CCN2c3ncccc3Cc3ccccc3C2C1` (stereo not given) [Mirtazapine], the “excitability to 1-s acoustic pulses” value rises from -6.95 to 0.878.

First: COc1ccc(-c2ccc3cc(C(=O)O)ccc3c2)cc1C12CC3CC(CC(C3)C1)C2 [Adapalene]
Second: Cc1c(-c2ccc(O)cc2)n(Cc2ccc(OCCN3CCCCCC3)cc2)c2ccc(O)cc12 [Bazedoxifene acetate]
The “excitability to 1-s acoustic pulses” value of the first is lower: -0.119 for the first, 16 for the second.

First: NC(=O)N1c2ccccc2C=Cc2ccccc21 [Carbamazepine]
Second: CCOC(=O)[C@H](CCc1ccccc1)N[C@H]1CCc2ccccc2N(CC(=O)O)C1=O [Benazepril hydrochloride]
The “excitability to 1-s acoustic pulses” value of the first is lower: -0.497 for the first, 0.498 for the second.

Going from `Nc1nc(NC2CC2)c2ncn([C@H]3C=C[C@@H](CO)C3)c2n1` [Abacavir hemisulfate] to `CN1CC[C@@H](NC(=O)Nc2ccc(C#N)cc2)C[C@@H]1c1nc2ccccc2[nH]1`, the “excitability to 1-s acoustic pulses” value rises from -1.97 to 7.99.

Compared with `NS(=O)(=O)Cc1noc2ccccc12` [Zonisamide], `CCOc1ccccc1OCCN[C@H](C)Cc1ccc(OC)c(S(N)(=O)=O)c1` [Tamsulosin hydrochloride] is higher in “excitability to 1-s acoustic pulses” value: 2.79 for the first, 14.9 for the second.

First: CCOc1cc(CC(=O)N[C@@H](CC(C)C)c2ccccc2N2CCCCC2)ccc1C(=O)O [Repaglinide]
Second: CC(C)Nc1cccnc1N1CCN(C(=O)c2cc3cc(NS(C)(=O)=O)ccc3[nH]2)CC1 [Delavirdine mesylate]
The “excitability to 1-s acoustic pulses” value of the first is higher: 9.31 for the first, 0.884 for the second.

First: CCCN(CCc1cccs1)[C@H]1CCc2c(O)cccc2C1 [Rotigotine hydrochloride]
Second: CC(CCc1ccc(O)cc1)NCCc1ccc(O)c(O)c1 (stereo not given) [Dobutamine hydrochloride]
The “excitability to 1-s acoustic pulses” value of the first is higher: 31.3 for the first, 5.75 for the second.

`CN(C)C(=N)NC(=N)N` [Metformin hydrochloride] and `CC/C(=C(\c1ccccc1)c1ccc(OCCN(C)C)cc1)c1ccccc1` [Tamoxifen citrate] are the same in “excitability to 1-s acoustic pulses” value: 4.58 for the first, 4.58 for the second.

Going from `NS(=O)(=O)c1cc(C(=O)O)c(NCc2ccco2)cc1Cl` [Furosemide] to `CCOC(=O)C1=C(COCCN)NC(C)=C(C(=O)OC)C1c1ccccc1Cl` (stereo not given) [Amlodipine besylate], the “excitability to 1-s acoustic pulses” value falls from 0.211 to -1.57.

Going from `CC(=O)O[C@]1(C(C)=O)CC[C@H]2[C@@H]3C=C(C)C4=CC(=O)CC[C@]4(C)[C@H]3CC[C@@]21C` [Megestrol Acetate] to `CC[C@H](C)C(=O)O[C@H]1C[C@@H](C)C=C2C=C[C@H](C)[C@H](CC[C@@H]3C[C@@H](O)CC(=O)O3)[C@H]21` [Lovastatin], the “excitability to 1-s acoustic pulses” value falls from 14.4 to 12.6.

Going from `OCc1cc(C(O)CNCCCCCCOCCCCc2ccccc2)ccc1O` (stereo not given) [Salmeterol xinafoate] to `COc1ccc(C[C@@H](C)NC[C@H](O)c2ccc(O)c(NC=O)c2)cc1` [Arformoterol tartrate], the “excitability to 1-s acoustic pulses” value falls from 12.3 to 5.34.

Going from `CC(=O)Nc1ccc(O)cc1` [Acetaminophen] to `CCCCCCCN(CC)CCCC(O)c1ccc(NS(C)(=O)=O)cc1` (stereo not given) [Ibutilide hemifumarate], the “excitability to 1-s acoustic pulses” value rises from -2.54 to 12.9.

Going from `C[C@H]1O[C@H](O[C@H]2[C@H](O)[C@@H](O)[C@@H](O[C@H]3[C@H](O)[C@@H](O)C(O)O[C@@H]3CO)O[C@@H]2CO)[C@H](O)[C@@H](O)[C@@H]1N[C@H]1C=C(CO)[C@@H](O)[C@H](O)[C@H]1O` (stereo not given in full) [Acarbose] to `COc1c(C)c2c(c(O)c1C/C=C(\C)CCC(=O)O)C(=O)OC2` [Mycophenolic acid], the “excitability to 1-s acoustic pulses” value rises from -4.01 to 0.774.

First: COc1c(C)c2c(c(O)c1C/C=C(\C)CCC(=O)OCCN1CCOCC1)C(=O)OC2 [Mycophenolate mofetil]
Second: COc1cc2nc(N3CCN(C(=O)C4COc5ccccc5O4)CC3)nc(N)c2cc1OC (stereo not given) [Doxazosin mesylate]
The “excitability to 1-s acoustic pulses” value of the first is lower: 0.817 for the first, 20.8 for the second.

Compared with `Cc1cc(C2CCCCC2)n(O)c(=O)c1` [Ciclopirox], `Nc1cccc2c1CN(C1CCC(=O)NC1=O)C2=O` (stereo not given) [Lenalidomide] is lower in “excitability to 1-s acoustic pulses” value: 5.96 for the first, -2.77 for the second.

Compared with `CS(=O)(=O)CCNCc1ccc(-c2ccc3ncnc(Nc4ccc(OCc5cccc(F)c5)c(Cl)c4)c3c2)o1` [Lapatinib], `CCOc1nc2cccc(C(=O)O)c2n1Cc1ccc(-c2ccccc2-c2nnn[nH]2)cc1` [Candesartan] is lower in “excitability to 1-s acoustic pulses” value: 14.5 for the first, -3.51 for the second.

First: CN[C@H]1CC[C@@H](c2ccc(Cl)c(Cl)c2)c2ccccc21 [Sertraline hydrochloride]
Second: O=c1n(CCCN2CCN(c3cccc(Cl)c3)CC2)nc2ccccn12 [Trazodone hydrochloride]
The “excitability to 1-s acoustic pulses” value of the first is lower: 8.5 for the first, 18.6 for the second.

Compared with `CCc1ccc(CCOc2ccc(CC3SC(=O)NC3=O)cc2)nc1` (stereo not given) [Pioglitazone hydrochloride], `COCCc1ccc(OCC(O)CNC(C)C)cc1` (stereo not given) [Metoprolol tartrate] is lower in “excitability to 1-s acoustic pulses” value: 6.94 for the first, -8.67 for the second.

Compared with `COC(=O)C1=C(C)NC(C)=C(C(=O)OC(C)C)C1c1cccc2nonc12` (stereo not given) [Isradipine], `Cc1cn([C@H]2C=C[C@@H](CO)O2)c(=O)[nH]c1=O` [Stavudine] is lower in “excitability to 1-s acoustic pulses” value: 19.8 for the first, 3.23 for the second.

First: Cn1nnc2c(C(N)=O)ncn2c1=O [Temozolomide]
Second: CC(C)(C#N)c1cc(Cn2cncn2)cc(C(C)(C)C#N)c1 [Anastrozole]
The “excitability to 1-s acoustic pulses” value of the first is lower: -2.39 for the first, 3.65 for the second.
